In PubChem BioAssay (NCI) one finds growth inhibition data, which are given here for 40 molecules.

Structures are written as SMILES. The panel holds about 79,000 compounds, 15% with a hit somewhere; the sample as a whole holds those more often. Active and inactive are the calls of the source. Cut-off read from the data, not from the text of the source: active = growth inhibition above about 70%; inactive = the rest.

The nature of the experiment: NCI Yeast Anticancer Drug Screen. Data for the bub3 strain (AID 167). Particulars: S. cerevisiae bub3 mutant strain, at 50.0 µM, active compounds read high. The protocol: Growth inhibition of yeast strains with defined genetic alterations is measured as a screen for potential anti-cancer activity. Selected strains with alterations in DNA damage repair or cell cycle control were exposed to compounds and growth inhibition was measured relative to vehicle treated controls. The strain used in this assay is bub3
Regarding `CC1=Nc2c(ccc3c2C(=O)c2ccccc2C3=O)NC(c2ccncc2)C1` (stereo not given), the growth inhibition was 0.35% (inactive).

Take `O=c1cccc(O)[nH]1`: the growth inhibition is -15.7% (inactive).

For `N#C/C(=C\c1ccc(Cl)cc1)C(=O)c1ccccc1`, the growth inhibition was 6.95% (inactive). As to `COc1ccc(N(Cc2ccccc2)c2nn[nH]n2)cc1`, the growth inhibition was -5.6% (inactive). Turning to `COc1cc(C2C3=C(COC3=O)OC(C)(C)Oc3cc4c(cc32)OCO4)cc(OC)c1O` (stereo not given), the growth inhibition was -27.1% (inactive). As for `O=C1C/C(=C\c2cccc([N+](=O)[O-])c2)C(=O)N1`, the growth inhibition is -2.8% (inactive).

Consider `CCOC(=O)CCC(=O)c1ccc2cc(OC)ccc2c1`, for which the growth inhibition was 34.9% (inactive). Turning to `O=C(O)c1ccc2c(c1)CC1(C2)Cc2ccccc2C1=O` (stereo not given), the growth inhibition is 6.15% (inactive). Turning to `Cc1ccc2c(CC(=O)O)cc(=O)oc2c1`, the growth inhibition was -0.3% (inactive). Take `C(CC1CCNCC1)CC1CCNCC1`: the growth inhibition is 12.2% (inactive).

For the molecule `CC(C)CCCC(C)[C@H]1CCC2[C@@H]3CCC4Cc5nc6c(nc5C[C@]4(C)C3CC[C@@]21C)CC1CC[C@@H]2C(C[C@@H](O)[C@@]3(C)C2C[C@@H]2OC4(CCC(C)CO4)C(C)[C@@H]23)[C@@]1(C)C6` (stereo not given in full), the growth inhibition was -10.9% (inactive). Take `O=C1Oc2ccccc2C(=O)C1=S1CCCC1`: the growth inhibition was 9.05% (inactive). As for `O=C(O)C1=C(O)CCN=C1`, the growth inhibition is -3.95% (inactive). The same measure for `N#Cc1ccc(CCc2ccc(Cl)cc2)cc1`: 1.3% (inactive). As for `COc1cc2c(cc1OC)C(C#N)(C(c1ccccc1)c1ccccc1)N(C(=O)c1ccccc1)C=C2` (stereo not given), the growth inhibition was -0.7% (inactive). Consider `C1CCC(C(CCCCC(C2CCCCC2)C2CCCCC2)C2CCCCC2)CC1`, for which the growth inhibition was -0.7% (inactive). Regarding `CCOP(=O)(OCC)/C(C#N)=C/c1ccc(N(C)C)cc1`, the growth inhibition is -13.9% (inactive).

For the molecule `O=C(CCCC(=O)N/N=C/c1cc(Cl)ccc1[N+](=O)[O-])N/N=C\c1cc(Cl)ccc1[N+](=O)[O-]`, the growth inhibition was -1.9% (inactive). The same measure for `COCCCN1COCC(COc2ccc(Cl)cc2)OC1` (stereo not given): -36.6% (inactive); for `NC(=O)C(C(N)=O)c1ccnc2ccccc12`: -2.1% (inactive). Regarding `O=c1[nH]cnc2nc(N3CCN(c4ccccc4)CC3)sc12`, the growth inhibition was 4.9% (inactive).

Turning to `Nc1nc(N)c(N=Nc2ccc([N+](=O)[O-])cc2)c(=O)[nH]1`, the growth inhibition is 0.7% (inactive). For `NC(=O)N/N=C1\CC2CC1C1CCCC21` (stereo not given), the growth inhibition was -8.9% (inactive). Consider `NC(=O)C1C2CC3C(C2O)C31C(N)=O` (stereo not given), for which the growth inhibition is -12.9% (inactive).

For `CC(C)CCCC(C)C1CCC2C3CCC(O)C(C)(CCCO)C3CCC12C` (stereo not given), the growth inhibition was 15.3% (inactive).

Consider `Cc1ccc(S(=O)OCC23CC4CC(CC(C4)C2)C3)cc1` (stereo not given), for which the growth inhibition was -5.55% (inactive).

`O=C(O)CNC(=O)OCc1ccccc1`: the growth inhibition was 1.55% (inactive). Regarding `Cc1ccc(NC(=O)CC/C(CC(=O)C(C)(C)C)=N\Nc2ccc([N+](=O)[O-])cc2[N+](=O)[O-])cc1C`, the growth inhibition was 7.8% (inactive). For `ClC(Cl)(Cl)SSC(=Nc1ccccc1)SSC(Cl)(Cl)Cl` the value was 64.3% (inactive); for `NC(CSS(=O)(=O)CC(N)C(=O)O)C(=O)O` (stereo not given), 6.4% (inactive); for `COC(=O)Cc1c(C(C)=O)[nH]c2ccccc12`, 4.25% (inactive).

`CCOc1ccc(S(=O)(=O)OCC)cc1`: the growth inhibition was -8.45% (inactive). In the case of `CCN(CC)CN1C(=O)C2C3C=CC(C2C1=O)C1C2C(=O)N(CN(CC)CC)C(=O)C2C31` (stereo not given), the growth inhibition is -47.5% (inactive). Regarding `COc1ccc(C2CCCCCC2OS(=O)(=O)c2ccc(C)cc2)c(OC)c1OC` (stereo not given), the growth inhibition is 8.45% (inactive).

As to `O=c1[nH]c(-c2ccccc2N=NN2CCCCC2)nc2ccccc12`, the growth inhibition is -4.45% (inactive). For `C/C(=N\NC(=O)c1ccncc1)c1cccc(F)c1` the value was -67.8% (inactive). With `C=C(C)Cn1cnc2c1c(=O)n(C)c(=O)n2C`, the growth inhibition is -14.1% (inactive). For `CCCCN(C)CC(C)O` (stereo not given) the value was 4.85% (inactive); for `c1ccc(-c2nnc(-c3ccccc3)c3nonc23)cc1`, 12.6% (inactive); for `O=C(Nc1cc2cc([N+](=O)[O-])ccc2oc1=O)c1cccs1`, -40.2% (inactive).
